# High-throughput results from PubChem.
# The entries come from a sample that favours hits as a whole.
# TTR transcr act: TTR transcription activators in neuroblastoma reporter cells, primary screen, cell-based, luminescence, SH-SY5Y, TTR promoter Gaussia luciferase. 100% = recombinant luciferase protein wells. activation, % at 16.7 µM. hit rate 1.3% among 92,000;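 active = activation above the mean of all tested compounds plus 3 SD, cut at about 9.5% in these data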;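 also: cells exposed to compounds for one day before reading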
# TTR inh HuH7: TTR promoter reporter inhibitors in hepatoma cells, counter-screen for TTR transcription activator project, cell-based, luminescence, HuH7 hepatoma; inhibition, % at 16.7 µM; shares compounds with TTR transcr act; hit rate 4% among 1,100; HuH7 TTR promoter-Gaussia luciferase reporter; AID 1117279, 2014;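 active = average inhibition above the solvent-only control wells' mean plus 3 SD, cut at about 15% in these data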;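 also: inhibitors lower well luminescence so higher value means more inhibition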
# TTR up confirm: TTR transcription activators, retest, confirmation, cell-based, luminescence, SH-SY5Y, triplicate. SHSY5Y TTR promoter Gaussia luciferase; 100% = purified Lucia enzyme wells, no cells. shares compounds with TTR transcr act. 1,100 tested, under 10 active. activation, % at 16.7 µM. AID 1117280, 2014;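 active = mean activation above a set limit taken from the earlier primary screen, cut at about 11% in these data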
# Numbers stand for hits; - = inactive.
SMILES,TTR transcr act,others
O=C(O)c1cccc(Br)c1,-,
O=C(CCS(=O)(=O)c1ccc(Br)cc1)N1CCN(Cc2ccccc2)CC1,-,
CC1CN(c2ccc(Oc3ccccc3)cc2)c2nc3c(c(=O)n(CC(N)=O)c(=O)n3C)n2C1 (configuration not stated),-,
CCC[C@H]1[C@@H](OC(=O)NCc2ccc(Cl)cc2)CC[C@@]23CCCN2C(=O)CCC[C@@H]13,-,
Cc1ccc(C)c(OC(=O)c2cccnc2Cl)c1C,-,
CC(C)(C)OC(=O)N1CCc2onc(-c3ccccc3F)c2C1=O,-,
CCN(c1ccccc1)S(=O)(=O)c1ccc(Cl)nc1,19,TTR inh HuH7=-;TTR up confirm=-
CCc1cc(-c2nnn(CCC3COCCO3)c2CC)cc(CC)c1-c1cn(CCc2c[nH]c3ccccc23)nn1 (configuration not stated),-,
COC(=O)[C@]12C[C@H](CC(=O)NCc3ccccc3)C(=O)N(Cc3ccco3)C1=C[C@H](COCc1ccccc1)O[C@@H]2C,-,
CN(CCc1ccccc1)C(=O)c1cccc(NC(=O)Cc2cccc(NC(=O)C3CCN(C(=O)C4CCC4)CC3)c2)c1,-,
Cc1cc(C)nc(SCC(=O)Nc2ccnc3ccccc23)n1,-,
O=C(NCc1ccccn1)[C@@H]1CCCN1C(=O)[C@@H]1CCCN1C(=O)c1cccc(Cl)c1,-,
O=C(NNC(=O)c1cc(F)c(F)cc1Cl)c1ccc(NS(=O)(=O)c2cccs2)cc1,-,
Cc1cccc(Nc2ccc([N+](=O)[O-])cn2)c1,-,
Cc1cccc(N(C(=O)Cn2nnc3ccccc32)C(C(=O)NCc2ccco2)c2ccncc2)c1C (configuration not stated),-,
CNC(=O)N(O)C1N(C)C(=O)N(Cc2ccccc2)C1(C)C (configuration not stated),-,
O=C(NC1CCCCC1)c1nc(C2CCNCC2)oc1-c1ccccc1,-,
C=CCN1C(=O)[C@H](CC(=O)NCC23CC4CC(CC(C4)C2)C3)[C@@]2(C(=O)OCC)CCCC=C12,-,
O=C1CCN(Cc2ccccc2)C=C1c1ccc(C(F)(F)F)cc1,-,
COc1cc2c(=O)n(CC3CCCO3)c(=O)n(CC(=O)Nc3cccc(Cl)c3)c2cc1OC (configuration not stated),10.4,TTR inh HuH7=-;TTR up confirm=-
CC(C)(C)NC(=O)CCCSc1nc2ccccc2s1,-,
COc1ccc(CN2C(=O)c3cccnc3C2=O)cc1S(=O)(=O)N1CCOc2ccc(C)cc21,-,
COc1ccc(NC(=O)CCc2c(C)nn(-c3ccc(N4CCOCC4)nn3)c2C)cc1,12.5,TTR inh HuH7=-;TTR up confirm=-
CCOC(=O)N1CCN(C(=O)COC(=O)c2ccc(N(C)C)cc2)CC1,-,
Cc1cc(CN2C(=O)c3ccccc3C2=O)on1,15,TTR inh HuH7=-;TTR up confirm=-
SMILES,TTR transcr act,others
CCOC(=O)N/N=C\c1sccc1C,-,
O=C1CCC[C@H]2C[C@H](NCc3cccc(Cl)c3)CC[C@]23CCCN13,-,
Cc1nn(C)c(C)c1CCC(=O)N1CCCC(C(=O)c2cccc(OC(C)C)c2)C1 (configuration not stated),10,TTR inh HuH7=-;TTR up confirm=-
CCOC(=O)N1CCN(c2cc(N(C)CCO)c([N+](=O)[O-])c3nonc23)CC1,-,
CCOC(=O)C1CCN(c2c(NCc3ccc(C(=O)N(C)Cc4ccccc4)cc3)c(=O)c2=O)CC1,-,
O=C(O)c1ccc(/C=N/NC(=O)c2ccc(NS(=O)(=O)c3cccs3)cc2)cc1,-,
Cc1cc(C)nc(SCCC(=O)Nc2cccc3ccccc23)n1,13,TTR inh HuH7=-;TTR up confirm=-
COc1cccc(C2CC(c3cccs3)=NN2C(=S)Nc2ccccc2)c1OC (configuration not stated),-,
CCOC(=O)c1cc(S(=O)(=O)NC2CCC(C)CC2)cn1C (configuration not stated),-,
COCCNc1nc(NCCN2CCNC2=O)c2sccc2n1,-,
O=C(NCC1CCCO1)c1ccc2c(=O)n(-c3ccc(F)cc3)c(=S)[nH]c2c1 (configuration not stated),12,TTR inh HuH7=-;TTR up confirm=-
COC(=O)[C@H]1C[C@]2(C(/C=C(\C)CCC=C(C)C)S(=O)(=O)c3ccccc3)c3ccccc3N[C@H]2N1 (some centres not stated),-,
Cc1ccc(CN2CCCCC(NC(=O)C(C)(C)C)C2=O)cc1 (configuration not stated),-,
Cc1cccc(C)c1OCC(=O)Nc1ccc(S(=O)(=O)Nc2ccccn2)cc1,17,TTR inh HuH7=-;TTR up confirm=-
Cc1ccc(C(=O)CNc2ccc(C)cc2C)cc1,-,
O=C(Nc1cccc(Br)c1)OC1CC2CC1[C@H]1CCCCN1[C@H]2Cc1ccccc1 (some centres not stated),-,
COc1ccc(NC(=O)/C=C/C(=O)O)c(OC)c1,-,
CCCCCCCCN1C(=O)[C@H](CC(=O)NCCCOCCCC)C[C@@]2(C(=O)OC)CCCCC=C12,-,
COc1ccc(NC(=O)CC2C(=O)NCCN2C(=O)Nc2ccc(C(F)(F)F)cc2)cc1 (configuration not stated),-,
O=C1NC(=O)C2(CCCC2C(=O)O)N1 (configuration not stated),-,
Cc1cc(C)c(C(N)=O)c(Nc2ccc3c(c2)OCCO3)n1,10.3,TTR inh HuH7=-;TTR up confirm=-
Cc1ccc(SCc2cc(-c3ccc(Cl)cc3)on2)cc1,-,
COCCN(Cc1cc2ccc(C)cc2[nH]c1=O)S(=O)(=O)c1ccccc1,-,
Cc1ccc(-c2n[nH]c(=S)n2/N=C/c2ccncc2)cc1,10.0,TTR inh HuH7=-;TTR up confirm=-
COC(=O)c1ccc(Cn2ccc3ccc(-c4ccc5ccn(Cc6ccc(OC)cc6)c5c4)cc32)cc1,-,
SMILES,TTR transcr act,others
COc1ccccc1CC(NC(C)=O)C(=O)NC1CCN(C(=O)Nc2ccc(F)cc2)CC1 (configuration not stated),-,
COc1ccc(NC2=Nc3cccc4cccc2c34)cc1,15,TTR inh HuH7=-;TTR up confirm=-
CN(C)[C@H]1CCN(c2ccc3c(c2)O[C@@H]2CCN(C2)S3(=O)=O)C1,-,
CCOC(=O)CCCCC(=O)NC(CO)C(=O)NC (configuration not stated),9.9,TTR inh HuH7=-;TTR up confirm=-
Oc1ccc(Cl)cc1CNCc1ccc(F)c(F)c1,-,
CN(C)[C@H]1CCN(c2cccc3c2S(=O)(=O)N(C2CC2)CCCO3)C1,-,
COc1ccc(OC)c(N(CC(=O)Nc2ccccc2F)S(=O)(=O)c2ccccc2)c1,-,
Cc1ccc(NC(=O)C2CC3CCC2C3)cc1 (configuration not stated),-,
Cc1cccc(C(=O)N(C(=O)c2cccc(C)c2)N(C)C)c1,-,
COC(=O)c1cc(-c2ccc(F)cc2OCc2ccccc2)c(=O)n2c1CCC2,-,
O=C(Nc1ncccc1Cl)c1cccc(F)c1,12,TTR inh HuH7=-;TTR up confirm=-
Cc1cc2nc(C3CCCCC3)c(CC(C)(C)C)n2c(C)c1Br,-,
